# Source: the supplement of paper PMC8728848
# Shown is part of a subset that was picked to be rich in the strongest signals.
# How the values were obtained:
# Assay in all cases: glycan array binding signal (z-score within array); higher = stronger binding
# Conditions in all cases: glycan notation: IUPAC condensed, linker removed
# [1] = target: Fuc(a1-2)Gal(b1-3)GalNAc
# How it was run: (§1)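 The binding signal is a Z-score computed within each array. Data were drawn from 3228 arrays in the Consortium for Functional Glycomics database, restricted to those with a known protein sequence. Scores were averaged over arrays of the same protein sequence at different concentrations or buffers, and over linkers, and negative values can be taken as non-binding.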
# [2] = target: Fuc(a1-2)Gal(b1-3)GalNAc(b1-4)[Neu5Ac(a2-3)]Gal(b1-4)Glc
# How it was run: as §1
# [3] = target: Fuc(a1-2)Gal(b1-3)GlcNAc(b1-2)Man(a1-3)[Fuc(a1-2)Gal(b1-3)GlcNAc(b1-2)Man(a1-6)]Man(b1-4)GlcNAc(b1-4)GlcNAc
# How it was run: as §1
# [4] = target: Fuc(a1-2)Gal(b1-4)GlcNAc(b1-3)Gal(b1-4)GlcNAc
# How it was run: as §1
# [5] = target: Fuc(a1-2)Gal(b1-4)[Fuc(a1-3)]GlcNAc
# How it was run: as §1
# [6] = target: Fuc(a1-2)Gal(b1-4)[Fuc(a1-3)]GlcNAc(b1-3)Gal(b1-4)[Fuc(a1-3)]GlcNAc
# How it was run: as §1
# [7] = target: Fuc(a1-2)[Gal(a1-3)]Gal(b1-3)GalNAc(b1-3)Gal(a1-4)Gal(b1-4)Glc
# How it was run: as §1
# [8] = target: Fuc(a1-2)[Gal(a1-3)]Gal(b1-3)GlcNAc(b1-3)GalNAc
# How it was run: as §1
# [9] = target: Fuc(a1-2)[Gal(a1-3)]Gal(b1-4)[Fuc(a1-3)]Glc
# How it was run: as §1
# [10] = target: Fuc(a1-2)[GalNAc(a1-3)]Gal
# How it was run: as §1
# [11] = target: Fuc(a1-2)[GalNAc(a1-3)]Gal(b1-4)GlcNAc(b1-2)Man
# How it was run: as §1
# [12] = target: Fuc(a1-3)[Gal(b1-4)]GlcNAc(b1-3)Gal(b1-3)[Fuc(a1-4)]GlcNAc
# How it was run: as §1
# [13] = target: Gal(a1-3)Gal(b1-4)GlcNAc
# How it was run: as §1
# [14] = target: Gal(a1-3)Gal(b1-4)GlcNAc(b1-2)Man
# How it was run: as §1
# [15] = target: Gal(a1-4)Gal(b1-4)GlcNAc
# How it was run: as §1
# [16] = target: Gal(a1-4)Gal(b1-4)GlcNAc(b1-2)Man(a1-3)[Gal(a1-4)Gal(b1-4)GlcNAc(b1-2)Man(a1-6)]Man(b1-4)GlcNAc(b1-4)GlcNAc
# How it was run: as §1
# [17] = target: Gal(b1-3)GlcNAc(b1-2)Man(a1-3)[GlcNAc(b1-4)][Gal(b1-3)GlcNAc(b1-2)Man(a1-6)]Man(b1-4)GlcNAc(b1-4)GlcNAc
# How it was run: as §1
# [18] = target: Gal(b1-3)GlcNAc(b1-2)[Gal(b1-3)GlcNAc(b1-6)]Man(a1-6)[Gal(b1-3)GlcNAc(b1-2)Man(a1-3)]Man(b1-4)GlcNAc(b1-4)GlcNAc
# How it was run: as §1
# [19] = target: Gal(b1-3)GlcNAc(b1-3)GalNAc
# How it was run: as §1
# [20] = target: Gal(b1-3)[Fuc(a1-4)]GlcNAc(b1-2)Man(a1-3)[Gal(b1-3)[Fuc(a1-4)]GlcNAc(b1-2)Man(a1-6)]Man(b1-4)GlcNAc(b1-4)[Fuc(a1-6)]GlcNAc
# How it was run: as §1
# [21] = target: Gal(b1-4)GlcNAc(b1-2)Man(a1-3)[GlcNAc(b1-2)Man(a1-6)]Man(b1-4)GlcNAc(b1-4)GlcNAc
# How it was run: as §1
# [22] = target: Gal(b1-4)GlcNAc(b1-2)[Gal(b1-4)GlcNAc(b1-6)]Man(a1-6)[Gal(b1-4)GlcNAc(b1-2)Man(a1-3)]Man(b1-4)GlcNAc(b1-4)[Fuc(a1-6)]GlcNAc
# How it was run: as §1
# [23] = target: Gal(b1-4)GlcNAc(b1-2)[Gal(b1-4)GlcNAc(b1-6)]Man(a1-6)[GlcNAc(b1-4)][Gal(b1-4)GlcNAc(b1-2)[Gal(b1-4)GlcNAc(b1-4)]Man(a1-3)]Man(b1-4)GlcNAc(b1-4)[Fuc(a1-6)]GlcNAc
# How it was run: as §1
# [24] = target: Gal(b1-4)GlcNAc(b1-3)Gal(b1-4)GlcNAc(b1-3)Gal(b1-4)GlcNAc(b1-3)Gal(b1-4)GlcNAc(b1-2)Man(a1-3)[Gal(b1-4)GlcNAc(b1-3)Gal(b1-4)GlcNAc(b1-3)Gal(b1-4)GlcNAc(b1-3)Gal(b1-4)GlcNAc(b1-2)Man(a1-6)]Man(b1-4)GlcNAc(b1-4)[Fuc(a1-6)]GlcNAc
# How it was run: as §1
# [25] = target: Gal3S(b1-4)[Fuc(a1-3)]Glc6S
# How it was run: as §1
# [26] = target: GalNAc(b1-3)GlcNAc
# How it was run: as §1
# [27] = target: GalNAc(b1-4)Gal(b1-4)Glc
# How it was run: as §1
# [28] = target: GlcNAc(a1-4)Gal(b1-4)GlcNAc(b1-3)Gal(b1-4)GlcNAc(b1-3)Gal(b1-4)GlcNAc
# How it was run: as §1
# [29] = target: GlcNAc(b1-3)Gal(b1-4)GlcNAc(b1-3)Gal(b1-4)GlcNAc(b1-3)Gal(b1-4)GlcNAc(b1-2)Man(a1-3)[GlcNAc(b1-3)Gal(b1-4)GlcNAc(b1-3)Gal(b1-4)GlcNAc(b1-3)Gal(b1-4)GlcNAc(b1-2)Man(a1-6)]Man(b1-4)GlcNAc(b1-4)[Fuc(a1-6)]GlcNAc
# How it was run: as §1
# [30] = target: GlcNAc(b1-3)Gal(b1-4)GlcNAc(b1-3)Gal(b1-4)GlcNAc(b1-3)Gal(b1-4)GlcNAc(b1-3)Gal(b1-4)GlcNAc(b1-2)Man(a1-3)[GlcNAc(b1-3)Gal(b1-4)GlcNAc(b1-3)Gal(b1-4)GlcNAc(b1-3)Gal(b1-4)GlcNAc(b1-3)Gal(b1-4)GlcNAc(b1-2)Man(a1-6)]Man(b1-4)GlcNAc(b1-4)GlcNAc
# How it was run: as §1
# [31] = target: GlcNAc(b1-3)Man
# How it was run: as §1
# [32] = target: GlcNAc(b1-4)GlcNAc(b1-4)GlcNAc(b1-4)GlcNAc(b1-4)GlcNAc
# How it was run: as §1
# [33] = target: Kdn(a2-3)Gal(b1-3)GalNAc
# How it was run: as §1
# [34] = target: Man(a1-3)[Man(a1-6)]Man(a1-6)[Man(a1-3)]Man
# How it was run: as §1
# [35] = target: Neu5Ac(a2-3)Gal(b1-3)GlcNAc(b1-2)Man(a1-3)[Neu5Ac(a2-3)Gal(b1-3)GlcNAc(b1-2)Man(a1-6)]Man(b1-4)GlcNAc(b1-4)GlcNAc
# How it was run: as §1
# [36] = target: Neu5Ac(a2-3)Gal(b1-4)GlcNAc(b1-3)Gal(b1-4)GlcNAc(b1-3)GalNAc
# How it was run: as §1
# [37] = target: Neu5Ac(a2-3)Gal(b1-4)[Fuc(a1-3)]GlcNAc(b1-2)Man
# How it was run: as §1
# [38] = target: Neu5Ac(a2-3)Gal(b1-4)[Fuc(a1-3)]GlcNAc(b1-3)GalNAc
# How it was run: as §1
# [39] = target: Neu5Ac(a2-3)Gal6S(b1-4)GlcNAc
# How it was run: as §1
# [40] = target: Neu5Ac(a2-6)Gal(b1-4)GlcNAc(b1-2)Man(a1-3)[Man(a1-6)]Man(b1-4)GlcNAc(b1-4)GlcNAc
# How it was run: as §1
# [41] = target: Neu5Ac(a2-6)Gal(b1-4)GlcNAc(b1-3)Gal(b1-4)GlcNAc(b1-3)Gal(b1-4)GlcNAc
# How it was run: as §1
# [42] = target: Neu5Ac(a2-6)Gal(b1-4)GlcNAc(b1-3)Gal(b1-4)[Fuc(a1-3)]GlcNAc(b1-3)Gal(b1-4)[Fuc(a1-3)]GlcNAc
# How it was run: as §1
# [43] = target: Neu5Ac(a2-6)Gal(b1-4)GlcNAc(b1-6)[Gal(b1-3)]GalNAc
# How it was run: as §1
# [44] = target: Neu5Ac(a2-8)Neu5Ac(a2-8)Neu5Ac(a2-3)[Gal(b1-3)GalNAc(b1-4)]Gal(b1-4)Glc
# How it was run: as §1
# [45] = target: Neu5Gc(a2-3)Gal(b1-4)GlcNAc(b1-3)Gal(b1-4)GlcNAc(b1-2)Man(a1-3)[Neu5Gc(a2-3)Gal(b1-4)GlcNAc(b1-3)Gal(b1-4)GlcNAc(b1-2)Man(a1-6)]Man(b1-4)GlcNAc(b1-4)GlcNAc
# How it was run: as §1
# [46] = target: Neu5Gc(b2-6)Gal(b1-4)GlcNAc
# How it was run: as §1
binder,measurement,setting,value
"Thrombomodulin Extracellular (Mus musculus), P15306 (protein) MLGIFFLGVLAPASLGLSALAKLQPTGSQCVEHECFALFQGPATFLDASQACQRLQGHLMTVRSSVAADVISLLLSQSSMDLGPWIGLQLPQGCDDPVHLGPLRGFQWVTGDNHTSYSRWARPNDQTAPLCGPLCVTVSTATEAAPGEPAWEEKPCETETQGFLCEFYFTASCRPLTVNTRDPEAAHISSTYNTPFGVSGADFQTLPVGSSAAVEPLGLELVCRAPPGTSEGHWAWEATGAWNCSVENGGCEYLCNRSTNEPRCLCPRDMDLQADGRSCARPVVQSCNELCEHFCVSNAEVPGSYSCMCETGYQLAADGHRCEDVDDCKQGPNPCPQLCVNTKGGFECFCYDGYELVDGECVELLDPCFGSNCEFQCQPVSPTDYRCICAPGFAPKPDEPHKCEMFCNETSCPADCDPNSPTVCECPEGFILDEGSVCTDIDECSQGECFTSECRNFPGSYECICGPDTALAGQISKDCDPIPVREDTKEEEGSGEPPVSPTPGSPTGPPSARPVHSGVLIGISIASLSLVVALLALLCHLRKKQGAARAELEYKCASSAKEVVLQHVRTDRTLQKF",glycan array binding signal (z-score),[1],-0.717
same,glycan array binding signal (z-score),[2],-0.952
same,glycan array binding signal (z-score),[3],2.48
same,glycan array binding signal (z-score),[4],0.406
same,glycan array binding signal (z-score),[5],-0.221
same,glycan array binding signal (z-score),[6],0.048
same,glycan array binding signal (z-score),[7],1.38
same,glycan array binding signal (z-score),[8],2.8
same,glycan array binding signal (z-score),[9],-1.18
same,glycan array binding signal (z-score),[10],-0.162
same,glycan array binding signal (z-score),[11],1.79
same,glycan array binding signal (z-score),[12],-0.513
same,glycan array binding signal (z-score),[13],-0.81
same,glycan array binding signal (z-score),[14],-2.66
same,glycan array binding signal (z-score),[15],-0.239
same,glycan array binding signal (z-score),[16],1.73
same,glycan array binding signal (z-score),[17],0.655
same,glycan array binding signal (z-score),[18],0.399
same,glycan array binding signal (z-score),[19],-0.059
same,glycan array binding signal (z-score),[20],2.94
same,glycan array binding signal (z-score),[21],-1.49
same,glycan array binding signal (z-score),[22],-0.135
same,glycan array binding signal (z-score),[23],-0.329
same,glycan array binding signal (z-score),[24],2.27
same,glycan array binding signal (z-score),[25],2.97
same,glycan array binding signal (z-score),[26],-0.126
same,glycan array binding signal (z-score),[27],3.27
same,glycan array binding signal (z-score),[28],2.52
same,glycan array binding signal (z-score),[29],1.85
same,glycan array binding signal (z-score),[30],-0.332
same,glycan array binding signal (z-score),[31],0.187
same,glycan array binding signal (z-score),[32],1.75
same,glycan array binding signal (z-score),[33],-0.442
same,glycan array binding signal (z-score),[34],2.92
same,glycan array binding signal (z-score),[35],2.55
same,glycan array binding signal (z-score),[36],-0.036
same,glycan array binding signal (z-score),[37],-1.17
same,glycan array binding signal (z-score),[38],2.09
same,glycan array binding signal (z-score),[39],-0.167
same,glycan array binding signal (z-score),[40],2.56
same,glycan array binding signal (z-score),[41],-0.19
same,glycan array binding signal (z-score),[42],-0.473
same,glycan array binding signal (z-score),[43],-1.23
same,glycan array binding signal (z-score),[44],2.49
same,glycan array binding signal (z-score),[45],1.29
same,glycan array binding signal (z-score),[46],-0.009
